According to PubChem BioAssay (NCI):
The panel holds about 83,000 compounds, 20% with a hit somewhere; the sample as a whole holds those more often.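 Interpretation: 100, growth as untreated; towards 0, rising growth inhibition; 0, no net growth; 0 to -100, cell death. Compounds scoring below 10 were considered active.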 Unmarked numbers belong to inactive results. Calls of active or inactive are those of the source.

System: NCI-H23 lung
Assay: NCI-60 one-dose screen, 48 h (100 = growth as untreated, 0 = no growth, -100 = all killed)
Settings: 10 µM unless noted

Compound | growth
O=C(COc1cccc(/C=C2\COc3ccc(Cl)cc3C2=O)c1)c1ccc(Cl)cc1 | 86.1%
Cc1cc(Nc2ccc(C)c(Cl)c2)n2nc(C(F)(F)F)nc2n1 | 63.6%
CN(C)c1ccc(NC(=O)c2ccc(/C=C/C(=O)c3ncc[nH]3)cc2)cc1 | 59.8%
O=[N+]([O-])c1ccccc1/C=N\NC(=S)N/N=C/c1ccccc1[N+](=O)[O-] | 70.1%
O=C(Oc1cccnc1)c1ccsc1Nc1ccnc(C(F)(F)F)c1 | 35.4%
OC(c1cc2cc(Cl)c(Cl)cc2c2cc(C(F)(F)F)ccc12)C1CCCCN1 (stereo unspecified) | -52.9% (active)
COc1ccc(-c2cc(-c3ccc(Nc4ccnc5cc(Cl)ccc45)cc3)nc(N3CCOCC3)n2)cc1 | 68%
C=C1C(=O)O[C@H]2[C@H]1CC/C(COC(=O)NCCc1ccc(OC)c(OC)c1)=C\CC[C@@]1(C)O[C@@H]21 | 59.2%
O=[N+]([O-])c1ccc2c(c1)Cc1cc(F)ccc1-2 | 105%
CN1CCN(c2nc(NCCCNc3ccnc4cc(Cl)ccc34)c3ccccc3n2)CC1 | 72.5%
Clc1ccc2c(NCCCCNc3nc(N4CCCCC4)nc4ccccc34)ccnc2c1 | 53.1%
NC(=NC1C2CC3CC(C2)CC1C3)Nc1ccc(I)cc1 (stereo unspecified) | 15.4%
CCOc1nc(-c2ccccc2)cc2c(O)c(C(=O)O)[nH]c(=O)c12 | 60.9%
COc1ccc(Nc2cc(C)nc(N3CCN(c4ccnc5cc(Cl)ccc45)CC3)n2)cc1 | 41.2%
Cc1cc(N2CCN(c3ccnc4cc(Cl)ccc34)CC2)nc(N2CCOCC2)n1 | 84.4%
N#Cc1c(N)n(CCNC(=O)c2ccccc2)c2nc3ccccc3nc12 | 103%
COc1ccc(CN2c3ccccc3Sc3ccccc32)c(C(F)(F)F)c1 | 43.9%
CCc1c(Nc2ccccc2C)nc(N)[nH]c1=O | 117%
CC(=O)c1cc2c(N)c(C(=O)Nc3ccccc3)sc2nc1C | 91.5%

Compound | growth
CCCCC/C(C=C(C#N)C#N)=C/c1ccccc1 | 68.9%
OCCNc1nccc(N2CCN(c3ccnc4cc(Cl)ccc34)CC2)n1 | 80.5%
Cc1cc(N2CCSCC2)nc(NC2CCCC(Nc3ccnc4cc(Cl)ccc34)C2)n1 (stereo unspecified) | 35.1%
COc1ccc(Nc2c3c4c(cccc4[nH]c2=O)C(=O)c2ccccc2-3)cc1 | 4.11% (active)
O=C1/C(=C/c2ccccc2O)N=C2SCCCN12 | 80.9%
COc1cc2c(cc1O)CC[C@@H]1[C@@H]2CC[C@]2(C)[C@@H](OCCCN(C)C)CC[C@@H]12 | -30% (active)
O=C(Cn1cccc(Nc2ccccc2)c1=O)Nc1ccccc1 | 113%
Cc1cc(N2CCN(c3ccnc4cc(Cl)ccc34)CC2)nc(NC2CCCCC2)n1 | 29.9%
CSc1ccc(SC2c3ccc(C)cc3Oc3nc(N)c(C#N)c(N)c32)cc1 (stereo unspecified) | -74.2% (active)
O=c1ccccc(-c2ccc(-c3ccco3)cc2)c1O | 19.1%
O=C(COc1ccc(/C=C2\CSc3ccccc3C2=O)cc1)Nc1nccs1 | 61.1%
CN(C)CCCNc1c2ccccc2nc2ccccc12 | 93.3%
O=C(Cc1ccc(/C=C/C(=O)c2ncc[nH]2)cc1)Nc1ccccc1 | 39.8%
CC/C=C\C/C=C\C[C@H]1C/C=C2/C(=O)C=C[C@@H]2C/C=C\CCC(=O)O1 | 12.1%
COc1cccc(-c2nc(SCC(=O)Nc3ccc(C(=O)/C=C/c4ccc(OC)c(OC)c4)cc3)[nH]c(=O)c2C#N)c1 | 77.7%
Cc1cc(N2CCN(C)CC2)nc(NC2CCCC(Nc3ccnc4cc(Cl)ccc34)C2)n1 (stereo unspecified) | 35.9%
Clc1ccc2nc3nc4ccc[nH]c4cc3c2c1 | 73.7%
COc1ccc2c(c1)C(=O)/C(=C/c1ccccn1)CC2 | 74.1%
COc1ccc(C2Nc3c(c(C(C)(C)C)nn3-c3ccccc3)C(=O)CS2)cc1 (stereo unspecified) | 99.6%

System: NCI-H226 lung
Assay: as above
Settings: 10 µM unless noted

Compound | growth
O=C(COc1cccc(/C=C2\COc3ccc(Cl)cc3C2=O)c1)c1ccc(Cl)cc1 | 88.1%
Cc1cc(Nc2ccc(C)c(Cl)c2)n2nc(C(F)(F)F)nc2n1 | 21.3%
CN(C)c1ccc(NC(=O)c2ccc(/C=C/C(=O)c3ncc[nH]3)cc2)cc1 | 89.1%
O=[N+]([O-])c1ccccc1/C=N\NC(=S)N/N=C/c1ccccc1[N+](=O)[O-] | 83.1%
O=C(Oc1cccnc1)c1ccsc1Nc1ccnc(C(F)(F)F)c1 | 98.6%
OC(c1cc2cc(Cl)c(Cl)cc2c2cc(C(F)(F)F)ccc12)C1CCCCN1 (stereo unspecified) | -72.3% (active)
COc1ccc(-c2cc(-c3ccc(Nc4ccnc5cc(Cl)ccc45)cc3)nc(N3CCOCC3)n2)cc1 | 69.4%
C=C1C(=O)O[C@H]2[C@H]1CC/C(COC(=O)NCCc1ccc(OC)c(OC)c1)=C\CC[C@@]1(C)O[C@@H]21 | 82.6%
O=[N+]([O-])c1ccc2c(c1)Cc1cc(F)ccc1-2 | 99.4%
CN1CCN(c2nc(NCCCNc3ccnc4cc(Cl)ccc34)c3ccccc3n2)CC1 | 70%
Clc1ccc2c(NCCCCNc3nc(N4CCCCC4)nc4ccccc34)ccnc2c1 | 35.8%
NC(=NC1C2CC3CC(C2)CC1C3)Nc1ccc(I)cc1 (stereo unspecified) | 84.7%
CCOc1nc(-c2ccccc2)cc2c(O)c(C(=O)O)[nH]c(=O)c12 | 101%
COc1ccc(Nc2cc(C)nc(N3CCN(c4ccnc5cc(Cl)ccc45)CC3)n2)cc1 | 60.6%
Cc1cc(N2CCN(c3ccnc4cc(Cl)ccc34)CC2)nc(N2CCOCC2)n1 | 88.6%
N#Cc1c(N)n(CCNC(=O)c2ccccc2)c2nc3ccccc3nc12 | 97.2%
COc1ccc(CN2c3ccccc3Sc3ccccc32)c(C(F)(F)F)c1 | 57.7%
CCc1c(Nc2ccccc2C)nc(N)[nH]c1=O | 103%
CC(=O)c1cc2c(N)c(C(=O)Nc3ccccc3)sc2nc1C | 92%

Compound | growth
CCCCC/C(C=C(C#N)C#N)=C/c1ccccc1 | 116%
OCCNc1nccc(N2CCN(c3ccnc4cc(Cl)ccc34)CC2)n1 | 92.2%
Cc1cc(N2CCSCC2)nc(NC2CCCC(Nc3ccnc4cc(Cl)ccc34)C2)n1 (stereo unspecified) | 18.2%
COc1ccc(Nc2c3c4c(cccc4[nH]c2=O)C(=O)c2ccccc2-3)cc1 | 17%
O=C1/C(=C/c2ccccc2O)N=C2SCCCN12 | 97.2%
COc1cc2c(cc1O)CC[C@@H]1[C@@H]2CC[C@]2(C)[C@@H](OCCCN(C)C)CC[C@@H]12 | 9.47% (active)
O=C(Cn1cccc(Nc2ccccc2)c1=O)Nc1ccccc1 | 103%
Cc1cc(N2CCN(c3ccnc4cc(Cl)ccc34)CC2)nc(NC2CCCCC2)n1 | 64.4%
CSc1ccc(SC2c3ccc(C)cc3Oc3nc(N)c(C#N)c(N)c32)cc1 (stereo unspecified) | -88.7% (active)
O=c1ccccc(-c2ccc(-c3ccco3)cc2)c1O | 21.7%
O=C(COc1ccc(/C=C2\CSc3ccccc3C2=O)cc1)Nc1nccs1 | 97.9%
CN(C)CCCNc1c2ccccc2nc2ccccc12 | 81.1%
O=C(Cc1ccc(/C=C/C(=O)c2ncc[nH]2)cc1)Nc1ccccc1 | 87.7%
CC/C=C\C/C=C\C[C@H]1C/C=C2/C(=O)C=C[C@@H]2C/C=C\CCC(=O)O1 | -36.1% (active)
COc1cccc(-c2nc(SCC(=O)Nc3ccc(C(=O)/C=C/c4ccc(OC)c(OC)c4)cc3)[nH]c(=O)c2C#N)c1 | 105%
Cc1cc(N2CCN(C)CC2)nc(NC2CCCC(Nc3ccnc4cc(Cl)ccc34)C2)n1 (stereo unspecified) | 5.72% (active)
Clc1ccc2nc3nc4ccc[nH]c4cc3c2c1 | 83.8%
COc1ccc2c(c1)C(=O)/C(=C/c1ccccn1)CC2 | 95.8%
COc1ccc(C2Nc3c(c(C(C)(C)C)nn3-c3ccccc3)C(=O)CS2)cc1 (stereo unspecified) | 98.2%
